According to PubChem BioAssay (EPA / NIEHS):
“And” between values parts separate entries of the source, which are not always exact repeats. Equal values may be shown once. Records with an inconclusive call do not appear. Where a structure was tested more than once in an assay, its records may differ in their call. The source made the active and inactive calls. The calls were made as follows, unless noted: active = hit-call score of the fitted dose curve at least 0.9, where 1 is the maximum; inconclusive = response in the unintended direction; inactive = score below 0.9.

Key:
[1] = target: Cellular tumor antigen p53 (Homo sapiens) (UniProt P04637); test: TOX21_p53_BLA_p5_ratio: Tox21 HCT-116 p53 Agonism Beta-lactamase Assay, Ratio, Phase 5 (AID 2283599)
Outline: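 HCT-116 cells carrying a p53-inducible beta-lactamase reporter were seeded at 4000 cells/well and dosed after 5 h with compound in DMSO (217-fold dilution). After 16 h at 37C, CCF4-AM substrate was added for 2 h, and the 460/530 nm emission ratio was scored as gain-of-signal versus DMSO.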

[2] = TOX21_p53_BLA_p5_viability: Viability Assessment in the Tox21 HCT-116 p53 Agonism Beta-lactamase Assay, Phase 5 (AID 2283600)
Outline: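 Luciferase-coupled ATP quantitation of cells treated for 16 h (37C, 5% CO2) with test chemicals delivered in DMSO via a 217-fold dilution; 4000 cells/well; reagent incubated 30 min at room temperature before luminescence reading.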

[3] = target: Cellular tumor antigen p53 (Homo sapiens) (UniProt P04637); test: TOX21_p53_BLA_p4_ratio: Tox21 HCT-116 p53 Agonism Beta-lactamase Assay, Ratio, Phase 4 (AID 2283601)
Outline: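 HCT116 cells carrying an inducible beta-lactamase reporter were plated at 4000 cells/well, rested 5 h, then exposed to compounds in DMSO (217-fold dilution) for 16 h at 37C. CCF4-AM substrate was loaded 2 h at room temperature; 460/530 nm emission ratio scored gain-of-signal versus DMSO.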

[4] = CCTE_Shafer_MEA_dev_firing_rate_mean: CCTE's Neural Network Formation Assay for Mean Firing Rate, Shafer Lab (AID 2284031; active = hit-call score of the fitted dose curve at least 0.9, where 1 is the maximum; inactive = score below 0.9)
Outline: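 Extracellular spike frequency, AUC over DIV 5–12 recordings, in rat cortical neuron MEA cultures dosed from plating; loss direction vs DMSO.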

[5] = CCTE_Shafer_MEA_dev_per_burst_spike_percent: CCTE's Neural Network Formation Assay for Percent of Spikes in a Burst, Shafer Lab (AID 2284032; active = hit-call score of the fitted dose curve at least 0.9, where 1 is the maximum; inactive = score below 0.9)
Outline: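 Value is trapezoidal AUC over recordings on days 5, 7, 9 and 12 of the well-mean fraction of spikes falling in single-electrode bursts; rat cortical cultures exposed continuously from plating, treatment renewed DIV 5 and 9, fitted downward against DMSO.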

[6] = CCTE_Shafer_MEA_dev_active_electrodes_number: CCTE's Neural Network Formation Assay for Number of Active Electrodes, Shafer Lab (AID 2284040)
Outline: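 Developing rat cortical networks on MEAs, exposed DIV 0–12. Value is the AUC of active-electrode counts (≥5 spikes/min) from days 5, 7, 9, 12, relative to DMSO.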

[7] = CCTE_Shafer_MEA_dev_burst_rate: CCTE's Neural Network Formation Assay for Burst Rate, Shafer Lab (AID 2284042; active = hit-call score of the fitted dose curve at least 0.9, where 1 is the maximum; inactive = score below 0.9)
Outline: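 Developmental network assay measuring how 12-day exposure of rat cortical neuron cultures alters bursting on extracellular MEA recordings. Values are AUC of well-mean burst rate across four recording days, relative to DMSO vehicle.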

[8] = CCTE_Shafer_MEA_dev_per_burst_interspike_interval: CCTE's Neural Network Formation Assay for Burst Interspike Interval, Shafer Lab (AID 2284044; active = hit-call score of the fitted dose curve at least 0.9, where 1 is the maximum; inactive = score below 0.9)
Outline: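 Rat cortical primary cultures, 16 electrodes/well; compound from plating, renewed with full media change DIV 5 and 9. Spikes via adaptive detector; per-burst ISI well-mean over active bursting electrodes; AUC of DIV 5/7/9/12 recordings; loss-direction fit vs DMSO.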

[9] = CCTE_Shafer_MEA_dev_burst_duration_mean: CCTE's Neural Network Formation Assay for Mean Burst Duration, Shafer Lab (AID 2284045; active = hit-call score of the fitted dose curve at least 0.9, where 1 is the maximum; inactive = score below 0.9)
Outline: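 Network-formation assay in primary rat cortical neurons; treatment spans twelve days of development. Mean burst duration per well is integrated by trapezoidal AUC and fitted in the loss-of-signal direction against DMSO baseline.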

[10] = CCTE_Shafer_MEA_dev_interburst_interval_mean: CCTE's Neural Network Formation Assay for Mean Interburst Interval, Shafer Lab (AID 2284046; active = hit-call score of the fitted dose curve at least 0.9, where 1 is the maximum; inactive = score below 0.9;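 also: well-mean interburst interval of bursting electrodes as AUC over four recording days; curve fitted for decrease in interburst interval relative to DMSO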)
Outline: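 Network formation assay in primary rat cortical cultures, exposed from DIV 0 to 12. Mean interburst interval per well, integrated as AUC over four recordings.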

[11] = CCTE_Shafer_MEA_dev_network_spike_number: CCTE's Neural Network Formation Assay for Number of Network Spikes, Shafer Lab (AID 2284048; active = hit-call score of the fitted dose curve at least 0.9, where 1 is the maximum; inactive = score below 0.9;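 also: synchronized bursts across electrodes counted on days 5 7 9 12 and integrated as AUC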)
Outline: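 Extracellular recordings from 16-electrode wells track network formation in rat cortical cultures under continuous treatment from plating. The endpoint is network spike number, expressed as AUC across DIV 5–12 relative to DMSO vehicle.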

[12] = CCTE_Shafer_MEA_dev_network_spike_peak: CCTE's Neural Network Formation Assay for Mean Number of Electrodes in Network Spike, Shafer Lab (AID 2284049; active = hit-call score of the fitted dose curve at least 0.9, where 1 is the maximum; inactive = score below 0.9;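 as to AC50: fitted for loss of signal meaning fewer electrodes in network spikes than DMSO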)
Outline: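 Continuous 12-day exposure of rat cortical cultures, starting at plating, on MEA plates. Endpoint: electrodes participating in network-spike peaks, AUC across DIV 5–12, DMSO as negative control.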

[13] = CCTE_Shafer_MEA_dev_spike_duration_mean: CCTE's Neural Network Formation Assay for Mean Spike Duration, Shafer Lab (AID 2284051; active = hit-call score of the fitted dose curve at least 0.9, where 1 is the maximum; inactive = score below 0.9;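 also: mean network spike duration pooled as area under curve over DIV 5 to 12 recordings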)
Outline: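 With DMSO as baseline, loss of mean network spike duration was scored from extracellular recordings of rat cortical neurons on MEA plates. Exposure spanned plating to DIV 12; the four recording days were collapsed into one AUC value.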

[14] = CCTE_Shafer_MEA_dev_network_spike_duration_std: CCTE's Neural Network Formation Assay for Standard Deviation of Network Spike Duration, Shafer Lab (AID 2284052; active = hit-call score of the fitted dose curve at least 0.9, where 1 is the maximum; inactive = score below 0.9;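 also: area under curve of spike duration SD across recording days 5 to 12; hits are decreases in network spike duration SD versus DMSO vehicle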)
Outline: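 Developing networks of rat cortical neurons were exposed over twelve days in vitro on 48-well MEA plates. Trapezoidal AUC of recordings (DIV 5–12) was analysed for signal loss relative to DMSO vehicle.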

[15] = CCTE_Shafer_MEA_dev_per_network_spike_spike_number_mean: CCTE's Neural Network Formation Assay for Mean Number of Spikes in a Network Spike, Shafer Lab (AID 2284053; active = hit-call score of the fitted dose curve at least 0.9, where 1 is the maximum; inactive = score below 0.9)
Outline: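 First, rat cortical cells (1.5 x 10^5/well) were seeded onto MEA wells; second, dosing began at plating and was refreshed on DIV 5 and 9; finally, network-spike spike counts across DIV 5–12 were summarized as AUC.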

[16] = CCTE_Shafer_MEA_dev_per_network_spike_spike_percent: CCTE's Neural Network Formation Assay for Percent of Spikes in a Network Spike, Shafer Lab (AID 2284054; active = hit-call score of the fitted dose curve at least 0.9, where 1 is the maximum; inactive = score below 0.9)
Outline: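 Developing networks of rat cortical neurons are dosed at day 0 and recorded extracellularly four times up to day 12. The endpoint is the area under the curve of percent spikes in network spikes, fitted in the negative direction relative to DMSO.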

[17] = CCTE_Shafer_MEA_dev_LDH: CCTE's Lactate Dehydrogenase Assay for Cytotoxicity in the Neural Network Formation Assay, Shafer Lab (AID 2284068);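 also: exposure for twelve days from plating with re-dosing on DIV 5 and 9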
Outline: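 Developing rat cortical networks on MEA plates are exposed to compound for 12 days from plating. LDH activity is measured spectrophotometrically, with DMSO as baseline.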

[18] = CCTE_Shafer_MEA_dev_mutual_information_norm: CCTE's Neural Network Formation Assay for Mutual Information Normalization, Shafer Lab (AID 2284091; active = hit-call score of the fitted dose curve at least 0.9, where 1 is the maximum; inactive = score below 0.9)
Outline: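 Exposure of primary rat cortical neurons began at plating and ran to DIV 12, with full media and treatment renewal after DIV 5 and 9 recordings. Mutual information AUC (DIV 5–12) was analysed for loss versus DMSO.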

[19] = CCTE_Shafer_MEA_dev_correlation_coefficient_mean: CCTE's Neural Network Formation Assay for Mean Correlation Coefficient, Shafer Lab (AID 2284093; active = hit-call score of the fitted dose curve at least 0.9, where 1 is the maximum; inactive = score below 0.9)
Outline: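 Extracellular firing from rat cortical networks on 48-well MEAs, DMSO-referenced, negative fitting direction. Compound present from plating to DIV12; mean pairwise correlation per well integrated over DIV5–12 recordings by trapezoidal AUC.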

[20] = UKN2_HCS_IMR90_cell_viability: Viability Assessment in the University of Konstanz (UKN) Leist Lab Neural Crest Cell Migration Assay in human induced IMR90 Pluripotent Stem Cells (UKN2) (AID 2284233; active = hit-call score of the fitted dose curve at least 0.9, where 1 is the maximum; inactive = score below 0.9;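 also: viability of neural crest cells differentiated from IMR90 iPSC measured by calcein-AM fluorescence imaging; cells exposed to compound for 24 h after a 24 h migration phase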)
Outline: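 cMINC format, iPSC-derived neural crest (IMR90); 24 h migration (EGF/FGF, N2-S), then 24 h toxicant. Calcein-AM/H-33342 stain 30 min; fluorescence intensity by HCS; DMSO-normalised, bidirectional fitting.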

Sequence of Cellular tumor antigen p53 (Homo sapiens) (P04637 whole entry, looked up): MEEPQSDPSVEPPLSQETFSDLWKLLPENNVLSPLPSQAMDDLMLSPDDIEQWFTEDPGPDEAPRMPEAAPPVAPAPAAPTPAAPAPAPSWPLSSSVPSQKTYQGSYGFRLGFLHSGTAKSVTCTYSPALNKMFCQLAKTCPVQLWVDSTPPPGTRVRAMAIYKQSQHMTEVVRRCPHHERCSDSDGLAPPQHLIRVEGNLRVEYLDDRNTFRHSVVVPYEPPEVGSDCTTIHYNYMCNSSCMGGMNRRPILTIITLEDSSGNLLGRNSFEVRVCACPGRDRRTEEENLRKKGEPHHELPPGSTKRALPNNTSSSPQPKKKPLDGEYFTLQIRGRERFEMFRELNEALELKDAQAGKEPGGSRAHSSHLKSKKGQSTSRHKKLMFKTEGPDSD

CC(C)NC(C)Cc1ccc(I)cc1 (stereo not drawn)
outcome [1]: inactive | outcome [2]: inactive | outcome [3]: inactive

O=C=NC1CCCCC1
outcome [1]: inactive | outcome [2]: inactive | outcome [3]: inactive

CCCCCCCCCBr
outcome [2]: inactive | outcome [3]: inactive

CCCCCCCCCC(=O)O[C@H]1CC[C@H]2[C@@H]3CCC4=CC(=O)CC[C@@H]4[C@H]3CC[C@]12C
outcome [3]: inactive

NC(=O)C(Cl)Cl
outcome [1]: inactive | outcome [3]: inactive

O=c1[nH]c2ccccc2n1CCCN1CCC(n2c(=O)[nH]c3cc(Cl)ccc32)CC1
outcome [2]: inactive

O=NN(CCO)CCO
outcome [3]: inactive

NC1CCC(CC2CCC(N)CC2)CC1 (stereo not drawn)
outcome [1]: inactive

C[C@H](N)[C@H](O)c1ccc(O)c(O)c1
outcome [1]: inactive | outcome [2]: inactive | outcome [3]: inactive

CCc1cc(OC)c(C[C@H](C)N)cc1OC
outcome [1]: inactive | outcome [2]: inactive | outcome [3]: inactive

Clc1cccc(N2CCNCC2)c1
outcome [1]: inactive

O=P(Cl)(Cl)Cl
outcome [1]: inactive | outcome [2]: inactive | outcome [3]: inactive

C[N+](C)(C)CCCl
outcome [3]: inactive

CCCC[N+]1(C)[C@@H]2CC(OC(=O)[C@H](CO)c3ccccc3)C[C@H]1[C@@H]1O[C@@H]12 (stereo partly drawn)
outcome [1]: inactive | outcome [2]: inactive | outcome [3]: inactive

CCCCCCCCCCn1cc[n+](C)c1
AC50 [1]: 15.5 µM (active) | outcome [1]: inactive | AC50 [3]: 45.6 µM (active) and 21.5 µM (active) and 46 µM (active) | outcome [3]: inactive

Cc1cc(OC(=O)N(C)C)nn1C(=O)N(C)C
outcome [1]: inactive | outcome [2]: inactive | outcome [3]: inactive

CN(C)CCc1c[nH]c2cccc(O)c12
outcome [1]: inactive

C[C@@H]1[C@H]2Cc3ccc(O)cc3[C@]1(C)CCN2C
outcome [2]: inactive

CC1(C)S[C@@H]2[C@H](N)C(=O)N2[C@H]1C(=O)O
outcome [1]: inactive | outcome [2]: inactive | outcome [3]: inactive

N#CCCl
outcome [1]: inactive | outcome [2]: inactive | outcome [3]: inactive

COc1cc(CC(C)N)cc(OC)c1OC (stereo not drawn)
outcome [1]: inactive | outcome [3]: inactive

CCN(CC)C(=O)N[C@@H]1C=C2c3cccc4[nH]cc(c34)C[C@@H]2N(C)C1
outcome [1]: inactive | outcome [2]: inactive

COP(N)(=S)Oc1ccccc1C(=O)OC(C)C (stereo not drawn)
outcome [2]: inactive | outcome [3]: inactive

COc1ccc2c3c1O[C@H]1[C@H](O)CC[C@H]4[C@@H](C2)N(C)CC[C@@]341
outcome [2]: inactive

CCNCC(O)c1cccc(O)c1 (stereo not drawn)
outcome [1]: inactive | outcome [2]: inactive | outcome [3]: inactive

CCCC(C)(COC(N)=O)COC(=O)NC1CC1 (stereo not drawn)
outcome [1]: inactive | outcome [2]: inactive | outcome [3]: inactive

NC(=O)OCCCc1ccccc1
outcome [1]: inactive | outcome [2]: inactive | outcome [3]: inactive

CN[C@@H](C)[C@H](O)c1ccccc1
outcome [1]: inactive | outcome [2]: inactive | outcome [3]: inactive

CC(=O)[C@@]1(O)CC[C@H]2[C@@H]3CCC4=CC(=O)CC[C@]4(C)C3(F)[C@@H](O)C[C@@]21C (stereo partly drawn)
outcome [2]: inactive

CC1CCCC1
outcome [1]: inactive

CC[C@@H](CO)NC(=O)[C@@H]1C=C2c3cccc4c3c(cn4C)C[C@H]2N(C)C1
outcome [1]: inactive | outcome [3]: inactive

CCN(CC)CCN1C(=O)CN=C(c2ccccc2F)c2cc(Cl)ccc21
outcome [2]: inactive

CC(C)CCC(=O)O[C@H]1CC[C@H]2[C@@H]3CCC4=CC(=O)CC[C@]4(C)[C@H]3CC[C@]12C
outcome [1]: inactive | outcome [2]: inactive

CCC(C)Br (stereo not drawn)
outcome [1]: inactive | outcome [2]: inactive | outcome [3]: inactive

NCCc1ccc(O)cc1
outcome [1]: inactive

CP(=O)(O)CCC(N)C(=O)O (stereo not drawn)
outcome [4]: inactive | outcome [5]: inactive | outcome [6]: inactive | outcome [7]: inactive | outcome [8]: inactive | outcome [9]: inactive | outcome [10]: inactive | outcome [11]: inactive | outcome [12]: inactive | outcome [13]: inactive | outcome [14]: inactive | outcome [15]: inactive | outcome [16]: inactive | outcome [17]: inactive | outcome [18]: inactive | outcome [19]: inactive | outcome [20]: inactive

O=C(O)CNCP(=O)(O)O
outcome [4]: inactive | outcome [5]: inactive | outcome [6]: inactive | outcome [7]: inactive | outcome [8]: inactive | outcome [9]: inactive | outcome [10]: inactive | outcome [11]: inactive | outcome [12]: inactive | outcome [13]: inactive | outcome [14]: inactive | outcome [15]: inactive | outcome [16]: inactive | outcome [17]: inactive | outcome [18]: inactive | outcome [19]: inactive

CCOP(=O)(OCC)SCSCC
outcome [4]: inactive | outcome [5]: inactive | outcome [6]: inactive | outcome [7]: inactive | outcome [8]: inactive | outcome [9]: inactive | outcome [10]: inactive | outcome [11]: inactive | AC50 [12]: 49.8 µM (active) | outcome [13]: inactive | outcome [14]: inactive | outcome [15]: inactive | AC50 [16]: 90.9 µM (active) | outcome [17]: inactive | outcome [18]: inactive | outcome [19]: inactive | outcome [20]: inactive
